Inconclusive results are not listed. Where a call stands in place of a potency, no number is given. Activity calls are given as the source filed them. The call rests on the fitted dose curve.
Assay: qHTS assay to identify small molecule agonists of the hypoxia (HIF-1) signaling pathway - cell viability counter screen (AID 1224844); further: nearly all actives have a fitted effect of over 50% in size
Conditions: HRE-bla ME-180 viability, CellTiter-Glo luminescence, 17 h; series mostly up to 76.8 µM
Procedure, shortened: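 Tox21 10K compounds were added to HRE-bla ME-180 cells (0.5% dialyzed FBS) and incubated 17 hrs at 37C; ATP-based CellTiter-Glo luminescence then reported cell viability in the same wells.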
With N#CNC#N the Potency was “inactive”. With CCCCCCCCCCCCCN1CC(C)OC(C)C1 (centres undefined) the Potency was “inactive”. In the case of C[C@H]1CC[C@@H]2[C@@H](C)[C@H]3[C@H](C[C@H]4[C@@H]5CC=C6CC(O[C@@H]7O[C@H](CO)[C@H](O)[C@H](O[C@@H]8O[C@H](CO)[C@@H](O)[C@H](O)[C@H]8O)[C@H]7O[C@H]7O[C@@H](C)[C@H](O)[C@@H](O)[C@H]7O)CC[C@]6(C)[C@H]5CC[C@]34C)N2C1 (some centres undefined), the Potency is reported as 16 µM (active). For CC(C)[C@H](C(=O)OC(C#N)c1cccc(Oc2ccccc2)c1)c1ccc(OC(F)F)cc1 (some centres undefined), the Potency was “inactive”. With c1ccc2c(c1)[nH]c1cnccc12 the Potency was “inactive”. With O=c1[nH]c2ccccc2n1CCCN1CCC(n2c(=O)[nH]c3cc(Cl)ccc32)CC1 the Potency was “inactive”. For Cc1ccc(OP(=O)(Oc2ccccc2)Oc2ccccc2)cc1, the Potency was “inactive”. With Cc1c(Cl)c(=O)oc2cc(OP(=O)(OCCCl)OCCCl)ccc12 the Potency was “inactive”. With OC(c1ccc(Cl)cc1)(c1ccc(Cl)cc1)C(Cl)(Cl)Cl the Potency was 21.9 µM (active). With NNC(=O)c1ccccc1 the Potency was “inactive”. In the case of C[C@]12CC[C@H]3[C@@H](CCC4=CC(=O)CC[C@@]43C)[C@@H]1CC[C@@H]2O, the Potency is reported as “inactive”. With CCCN(CCC)CCc1c[nH]c2ccccc12 the Potency was “inactive”. In the case of CCOC(=O)OC1=C(c2cc(C)ccc2C)C(=O)NC12CCC(OC)CC2 (centres undefined), the Potency is reported as “inactive”. In the case of Fc1cccc(Cl)c1CCl, the Potency is reported as “inactive”. In the case of CCN, the Potency is reported as “inactive”. In the case of CC(C)OS(C)(=O)=O, the Potency is reported as “inactive”. In the case of O=C(Nc1ccc2[nH]ccc2c1)c1cc2cc(F)ccc2n1Cc1cccc(F)c1, the Potency is reported as 43.6 µM (active). In the case of O=C(O)COc1nc(Cl)c(Cl)cc1Cl, the Potency is reported as “inactive”. For FC(Cl)(Cl)Cl, the Potency was “inactive”.
Potency means the concentration at half of the fitted maximal effect.
